# Source: article PMC5540273 (PLoS ONE, 2017)
# Where “and” joins values, the source holds several entries; their conditions need not be identical. Equal values may be shown once. Read-outs that look alike come from different tables or passages of the source.
# What was measured:
# Conditions in all cases: n = 1
# DAPK2 = tested on: DAPK2
# DAPK3 = tested on: DAPK3
# DCAMKL1 = tested on: T1, DCAMKL1
# T1 construct: gene DCLK1
# DCAMKL2 = tested on: T2, DCAMKL2
# T2 construct: gene DCLK2
# DCAMKL3 = tested on: T3, DCAMKL3
# T3 construct: gene DCLK3
# DDR1 = tested on: DDR1
# DDR2 = tested on: DDR2
# DLK = tested on: T4, DLK
# T4 construct: gene MAP3K12
# DMPK2 = tested on: T5, DMPK2
# T5 construct: gene CDC42BPG
# DMPK = tested on: DMPK
# [1] = concentration: 1 μM, replicates: in singlicate
# [2] = concentration: 1 μM,replicates: in singlicate, 1 µM
# 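Also: KINOMEscan kinase panel screen.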
compound,measurement,setting,value
Cc1cccc(-c2nc(C)cc(Nc3ccncc3)n2)n1 [GSK257997],%Inh,DAPK2; [1],2%
same,%Inh,DAPK3; [1],14%
same,%Inh,DCAMKL1; [1],11%
same,%Inh,DCAMKL2; [1],3%
same,%Inh,DCAMKL3; [1],13%
same,%Inh,DDR1; [1],0%
same,%Inh,DDR2; [1],1%
same,%Inh,DLK; [1],0%
same,%Inh,DMPK2; [1],89%
same,%Inh,DMPK; [1],0%
Cc1cccc(-c2nc(Nc3ccc4[nH]ncc4c3)c3ccccc3n2)n1 [GW857175],%Inh,DAPK2; [1],20%
same,%Inh,DAPK3; [1],28%
same,%Inh,DCAMKL1; [1],0%
same,%Inh,DCAMKL2; [1],14%
same,%Inh,DCAMKL3; [1],0%
same,%Inh,DDR1; [1],39%
same,%Inh,DDR2; [1],17%
same,%Inh,DLK; [1],0%
same,%Inh,DMPK2; [1],72%
same,%Inh,DMPK; [1],4%
Cc1nnc(-c2ccc3occ(-c4ccc(S(C)=O)cc4)c3c2)[nH]1 (stereo not drawn),%Inh,DAPK2; [1],5%
same,%Inh,DAPK3; [1],10%
same,%Inh,DCAMKL1; [1],0%
same,%Inh,DCAMKL2; [1],0%
same,%Inh,DCAMKL3; [1],0%
same,%Inh,DDR1; [1],0%
same,%Inh,DDR2; [1],5%
same,%Inh,DLK; [1],0%
same,%Inh,DMPK2; [1],6%
same,%Inh,DMPK; [1],0%
COc1cc2ncnc(Nc3ccc4nc(-c5ccccc5)[nH]c4c3)c2cc1OC.Cl [GW282450],%Inh,DAPK2; [1],15%
same,%Inh,DAPK3; [1],13%
same,%Inh,DCAMKL1; [1],8%
same,%Inh,DCAMKL2; [1],0%
same,%Inh,DCAMKL3; [1],0%
same,%Inh,DDR1; [1],0%
same,%Inh,DDR2; [1],0%
same,%Inh,DLK; [1],7%
same,%Inh,DMPK2; [1],0%
same,%Inh,DMPK; [1],0%
COc1cccc(-c2cc(-c3c[nH]nc3-c3ccccn3)ccn2)c1 [GW680338],%Inh,DAPK2; [1],22%
same,%Inh,DAPK3; [1],23%
same,%Inh,DCAMKL1; [1],13%
same,%Inh,DCAMKL2; [1],0%
same,%Inh,DCAMKL3; [1],0%
same,%Inh,DDR1; [1],3%
same,%Inh,DDR2; [1],37%
same,%Inh,DLK; [1],28%
same,%Inh,DMPK2; [1],6%
same,%Inh,DMPK; [1],0%
Cn1cncc1-c1ccc2ncnc(Nc3ccc(OCc4ccccc4)cc3)c2c1 [GW320571],%Inh,DAPK2; [1],0%
same,%Inh,DAPK3; [1],56%
same,%Inh,DCAMKL1; [1],0%
same,%Inh,DCAMKL2; [1],0%
same,%Inh,DCAMKL3; [1],31%
same,%Inh,DDR1; [1],18%
same,%Inh,DDR2; [1],4%
same,%Inh,DLK; [1],35%
same,%Inh,DMPK2; [1],0%
same,%Inh,DMPK; [1],9%
CN(C)CCN(C)C(=O)c1cc(-c2ccncc2)c(-c2ccc(Cl)c(O)c2)o1.Cl.Cl [SB-710397],%Inh,DAPK2; [1],0%
same,%Inh,DAPK3; [1],33%
same,%Inh,DCAMKL1; [1],56%
same,%Inh,DCAMKL2; [1],9%
same,%Inh,DCAMKL3; [1],0%
same,%Inh,DDR1; [1],34%
same,%Inh,DDR2; [1],38%
same,%Inh,DLK; [1],34%
same,%Inh,DMPK2; [1],47%
same,%Inh,DMPK; [1],0%
Clc1cc(Cl)cc(Nc2ccnc(Nc3cc(Cl)cc(Cl)c3)n2)c1 [GSK175726],%Inh,DAPK2; [1],19%
same,%Inh,DAPK3; [1],23%
same,%Inh,DCAMKL1; [1],0%
same,%Inh,DCAMKL2; [1],0%
same,%Inh,DCAMKL3; [1],0%
same,%Inh,DDR1; [1],6%
same,%Inh,DDR2; [1],24%
same,%Inh,DLK; [1],11%
same,%Inh,DMPK2; [1],18%
same,%Inh,DMPK; [1],0%
Cn1ccc2ncnc(Oc3ccc(Nc4nc5ccccc5[nH]4)cc3)c21,%Inh,DAPK2; [1],0%
same,%Inh,DAPK3; [1],3%
same,%Inh,DCAMKL1; [1],0%
same,%Inh,DCAMKL2; [1],0%
same,%Inh,DCAMKL3; [1],0%
same,%Inh,DDR1; [1],0%
same,%Inh,DDR2; [1],16%
same,%Inh,DLK; [1],0%
same,%Inh,DMPK2; [1],0%
same,%Inh,DMPK; [1],0%
Cl.O=C(Nc1cccc(-c2nn3ncccc3c2-c2ccnc(Nc3cccnc3)n2)c1)c1c(F)cccc1F [GSK312879],%Inh,DAPK2; [1],27%
same,%Inh,DAPK3; [1],6%
same,%Inh,DCAMKL1; [1],12%
same,%Inh,DCAMKL2; [1],0%
same,%Inh,DCAMKL3; [1],0%
same,%Inh,DDR1; [1],94.4%
same,%Inh,DDR2; [1],4%
same,%Inh,DLK; [1],14%
same,%Inh,DMPK2; [1],13%
same,%Inh,DMPK; [1],15%
CCn1c(-c2ccccn2)nc2cnccc21 [SB-736398],%Inh,DAPK2; [1],0%
same,%Inh,DAPK3; [1],13%
same,%Inh,DCAMKL1; [1],5%
same,%Inh,DCAMKL2; [1],0%
same,%Inh,DCAMKL3; [1],0%
same,%Inh,DDR1; [1],0%
same,%Inh,DDR2; [1],39%
same,%Inh,DLK; [1],53%
same,%Inh,DMPK2; [1],0%
same,%Inh,DMPK; [1],0%
COc1ccc(C2=C(Nc3cccc(C(=O)O)c3)C(=O)NC2=O)cc1 [SB-390765],%Inh,DAPK2; [1],5%
same,%Inh,DAPK3; [1],0%
same,%Inh,DCAMKL1; [1],32%
same,%Inh,DCAMKL2; [1],0%
same,%Inh,DCAMKL3; [1],0%
same,%Inh,DDR1; [1],0%
same,%Inh,DDR2; [1],19%
same,%Inh,DLK; [1],0%
same,%Inh,DMPK2; [1],12%
same,%Inh,DMPK; [1],4%
CSc1nn2c(=O)cc(N3CCOCC3)nc2n1Cc1cccc(C(F)(F)F)c1C [GSK2363608],%Inh,DAPK2; [2],9% and 0%
same,%Inh,DAPK3; [2],27% and 0%
same,%Inh,DCAMKL1; [2],10% and 0%
same,%Inh,DCAMKL2; [1],0%
same,%Inh,DCAMKL3; [2],34% and 0%
same,%Inh,DDR1; [2],7% and 4%
same,%Inh,DDR2; [1],0%
same,%Inh,DLK; [2],34% and 0%
same,%Inh,DMPK2; [2],24% and 2%
same,%Inh,DMPK; [1],0%
Cn1ccc2ncnc(Oc3cccc(C(=O)Nc4ccccc4)c3)c21,%Inh,DAPK2; [1],24%
same,%Inh,DAPK3; [1],0%
same,%Inh,DCAMKL1; [1],28%
same,%Inh,DCAMKL2; [1],0%
same,%Inh,DCAMKL3; [1],0%
same,%Inh,DDR1; [1],0%
same,%Inh,DDR2; [1],9%
same,%Inh,DLK; [1],0%
same,%Inh,DMPK2; [1],0%
same,%Inh,DMPK; [1],11%
CN1C(=O)C(Nc2ccc(Cl)c(C(=O)O)c2)=C(c2ccc(Cl)cc2)C1=O [SB-404290],%Inh,DAPK2; [1],9%
same,%Inh,DAPK3; [1],14%
same,%Inh,DCAMKL1; [1],0%
same,%Inh,DCAMKL2; [1],6%
same,%Inh,DCAMKL3; [1],10%
same,%Inh,DDR1; [1],0%
same,%Inh,DDR2; [1],0%
same,%Inh,DLK; [1],0%
same,%Inh,DMPK2; [1],0%
same,%Inh,DMPK; [1],0%
Cc1cccc(-c2nc(Nc3cccc(C(N)=O)c3)c3ccccc3n2)n1 [GW876019],%Inh,DAPK2; [1],0%
same,%Inh,DAPK3; [1],17%
same,%Inh,DCAMKL1; [1],36%
same,%Inh,DCAMKL2; [1],0%
same,%Inh,DCAMKL3; [1],29%
same,%Inh,DDR1; [1],29%
same,%Inh,DDR2; [1],8%
same,%Inh,DLK; [1],0%
same,%Inh,DMPK2; [1],0%
same,%Inh,DMPK; [1],0%
Cc1ccc(NC(=O)Nc2cccc(C(F)(F)F)c2)cc1 [GSK955403],%Inh,DAPK2; 1 µM,3%
same,%Inh,DAPK3; 1 µM,24%
same,%Inh,DCAMKL1; 1 µM,0%
same,%Inh,DCAMKL2; 1 µM,0%
same,%Inh,DCAMKL3; 1 µM,13%
same,%Inh,DDR1; 1 µM,43%
same,%Inh,DDR2; 1 µM,65%
same,%Inh,DLK; 1 µM,0%
same,%Inh,DMPK2; 1 µM,0%
same,%Inh,DMPK; 1 µM,0%
Cc1ccc(NC(=O)Nc2cc(C(C)(C)C)nn2-c2ccccc2)cc1 [GSK1014915],%Inh,DAPK2; [1],0%
same,%Inh,DAPK3; [1],18%
same,%Inh,DCAMKL1; [1],2%
same,%Inh,DCAMKL2; [1],25%
same,%Inh,DCAMKL3; [1],5%
same,%Inh,DDR1; [1],90.7%
same,%Inh,DDR2; [1],88%
same,%Inh,DLK; [1],18%
same,%Inh,DMPK2; [1],0%
same,%Inh,DMPK; [1],3%
